Screens from PubChem BioAssay.
Pf growth 96h = Primary qHTS for delayed death inhibitors of the malarial parasite plastid, 96 hour incubation; AID 504834, 2011; actives 6.9% (n = 320,000); P. falciparum luciferase reporter growth, 96 h; Potency, µM (doses to about 28.7 µM), for inactives: at the top dose activity change, negative = inhibition, hits mostly inhibitors; note: potency is the fitted concentration of half-maximal effect; % is set by controls: 0 for no effect and ±100 for the full control effect
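Luminescence readout: decreased luciferase signal marks inhibited growth of reporter-expressing P. falciparum in infected red cells (2% hematocrit, 0.05% parasitemia final), exposed to compound two generations (96 h, 37 C, 5% CO2).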
Lassa entry inh = qHTS for Inhibitors of binding or entry into cells for Lassa Virus. AID 540256, 2011. Lassa virus pseudotype entry inhibition, cell reporter. Potency, µM (doses to about 37.9 µM), without a hit: at the highest dose activity change, negative = inhibition, most hits filed as inhibitors. actives 1.2% (n = 300,000); calls by dose curve; tested in HEK293 cells; note: potency is the fitted concentration of half-maximal effect; % is set by controls: 0 for no effect and ±100 for the full control effect; nearly all actives have a fitted effect of over 50% in size
Pf growth 48h = Primary qHTS for delayed death inhibitors of the malarial parasite plastid, 48 hour incubation | P. falciparum luciferase growth in erythrocytes, 48 h | actives 5.9% (n = 310,000) | Potency, µM (titrated, usually from 28.7 µM), without a hit: at the highest dose activity change, negative = inhibition, hits mostly inhibitors | AID 504832, 2011; note: potency is the fitted concentration of half-maximal effect; % is set by controls: 0 for no effect and ±100 for the full control effect
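First compound was added to culture medium, then infected red cells at 0.1% parasitemia and 2% hematocrit (final). After incubation at 37 C under 5% CO2, luciferase detection reagent was dispensed and light output recorded.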
Cycloheximide cs = Cycloheximide Counterscreen for Small Molecule Inhibitors of Shiga Toxin. max response, %. actives 12% (n = 300,000). cell reporter, cycloheximide protein synthesis inhibition counterscreen. AID 2314, 2010; in the data active = max response mostly above about 13%, no sharp cut-off; inactive = mostly below about 14%; note: read at 38.3 µM for the half of the compounds with a filed dose; 0% is about no effect
Marburg entry inh = qHTS for inhibitors of binding or entry into cells for Marburg Virus; Marburg virus pseudotyped entry inhibition, cell reporter; actives 1.8% (n = 300,000); AID 540276, 2011; Potency, µM (top dose mostly 37.8 µM), inactives show top-dose activity change, negative = inhibition, most hits filed as inhibitors; calls by dose curve; tested in HEK293 cells; note: potency is the fitted concentration of half-maximal effect; % is set by controls: 0 for no effect and ±100 for the full control effect
Shiga toxin inh = A qHTS for Small Molecule Inhibitors of Shiga Toxin | Vero cells, Shiga toxin protein synthesis inhibition reporter | inhibition, % at 38.7 µM | actives 9.2% (n = 290,000) | AID 2315, 2010; in the data active = inhibition mostly above about 28%, no sharp cut-off; inactive = mostly below about 43%; note: 0% is about no effect
The depositor's hits bear a star; i = inactive; u = inconclusive; x = no result given; + = active, no number; [ ] = remark or other dose. A selection: hits, their analogues and other compounds. The true share with any hit is near 19%. Unless noted, calls come from the whole dose curve; as a rule, active = well fitted inhibition curve with a large enough effect; inconclusive = small, poorly fitted or top-dose-only effect, or another doubt; inactive = no such curve, though single readings can be large or run the other way.

SMILES	Pf growth 96h	Lassa entry inh	Pf growth 48h	Cycloheximide cs	Marburg entry inh	Shiga toxin inh
Cc1ccc(C(=O)N/C(=C\c2ccc(-c3ccccc3[N+](=O)[O-])o2)C(=O)NCCCN2CCOCC2)cc1	2.9µM*	u	1.9µM*	11	u	26
O=C(CCc1nnc(CCCc2ccccc2)o1)NCCCC1CCCC1	5%	u	-6%	41*	1%[46.1 µM]	120*
C=CCOc1ccc(CNCc2cccnc2)cc1OCC	321%	4%[46.1 µM]	25%	2	6%[46.1 µM]	-6
O=C1c2ccccc2C(Nc2ccc(S(=O)(=O)N3CCOCC3)cc2)N1Cc1ccco1 (stereo unspecified)	8.3µM*	x	x	-6	x	-19
Cc1ccc(S(=O)(=O)N2CCN(C(=O)c3c(-c4ccccc4)noc3C)CC2)cc1C	-7%	u	-9%	-3	-24%[46.1 µM]	-4
CC(NC(=O)c1cc(COc2cccc(C(F)(F)F)c2)on1)c1nccs1 (stereo unspecified)	33%	17%	15%	43*	10%	57*
Cc1ccccc1Nc1nnc(SCc2cc(=O)n3ccsc3n2)s1	17µM*	-4%	13µM*	16	7%	15
Cc1nc(=O)c(-c2ccccc2)c(C)n1CC1CCCO1 (stereo unspecified)	30%	3%	-5%	-4	u	-2
Fc1ccc(/C=N/Nc2ncnc3nc[nH]c23)cc1F	9.3µM*	4%	u	73*	u	99*
CN(C)S(=O)(=O)c1cccc(NC(=O)c2cccc(NS(=O)(=O)c3ccccc3)c2)c1	-18%	u	u	-5	u	-4
Cc1cc2nc(C(F)(F)F)[nH]c(=O)n2n1	-18%	-2%	6%	-5	-6%	23
Cc1cc(Br)ccc1SCC(=O)N1CCN(S(=O)(=O)c2ccccc2)CC1	u	-15%	u	33*	-27%	38*
COc1ccc(-c2cccc(-c3cc(=O)oc4ccc(C(C)(C)C)cc34)c2)cc1	x	x	x	8	x	i
O=C(c1ccc(Cl)s1)N1CCN(c2ncccn2)CC1	-21%	-15%	31%	1	-6%[46.1 µM]	-7
CCOC(=O)c1sc(C)c2c(=O)n(CC(=O)c3ccc(Br)cc3)nnc12	36%	u	0%	18	-14%	48
CCCCCCn1nc(C(=O)N(CC(C)C)c2c(N)n(CCCC)c(=O)[nH]c2=O)c2ccccc2c1=O	u	26%	u	-5	-12%	-14
CCOc1ccc2nc(NC(=O)Cn3[nH]c(=O)c4ccccc4c3=O)sc2c1	-25%	x	u	41*	x	53*
CCSc1nnc(NC(=O)C(C)(C(F)(F)F)C(F)(F)F)s1	u	-4%	3%	-1	u	-3
O=C(CN(C(=O)CNS(=O)(=O)c1ccc(F)cc1)c1ccc(F)cc1)NCc1ccco1	-14%	-6%	-23%	-3	-8%[46.1 µM]	-3
CCOc1ccccc1NC(=O)c1nnn(CC(=O)Nc2ccc3c(c2)OCO3)c1N	25%	-10%[46.1 µM]	29%	9	u	-2
COc1ccccc1C(=O)Nc1ccc(C(=O)/C=C/c2cccs2)cc1	u	-6%	0%	18*	u	22
NS(=O)(=O)c1ccc(NC(=S)NNC(=O)c2ccc(Br)o2)cc1	u	x	-5%	15*	x	35
O=C1c2cnc3nc(SCc4ccccc4)nn3c2CC2c3ccccc3CCN12 (stereo unspecified)	u	u	u	-3	-1%	-16
CC1=NC=CC2C1=Nc1ccccc12 (stereo unspecified)	x	x	x	x	-1%	x
CC[C@@H](C)[C@H]1O[C@]2(CC[C@H]1C)C[C@@H]1C[C@@H](CC=C(C)[C@@H](O[C@H]3C[C@H](OC)[C@@H](O[C@H]4C[C@H](OC)[C@@H](O)[C@H](C)O4)[C@H](C)O3)[C@@H](C)C=CC=C3CO[C@@H]4[C@H](O)C(C)=C[C@@H](C(=O)O1)[C@]34O)O2	x	2.6µM*	x	x	10µM*	x
SMILES	Pf growth 96h	Lassa entry inh	Pf growth 48h	Cycloheximide cs	Marburg entry inh	Shiga toxin inh
S=C(NNc1nc(Nc2ccccc2)nc(N2CCCCC2)n1)NC1CCCCC1	-27%	-6%	-16%	-2	10µM*	20
Cc1ccc(-n2nc3c(N4CCC(C(=O)NCc5cccc(F)c5)CC4)nnc(C)c3c2C)cc1	4.1µM*	x	u	-3	x	-2
O=C(NN1C(=O)C2C(C1=O)C1C=CC2C12CC2)c1cccnc1 (stereo unspecified)	u	x	24%	-1	5%[46.1 µM]	13
O=C(CCCn1c(=O)c2cccn2c2cccnc21)NCc1cccc(Br)c1	u	x	-17%	-3	x	-4
C=CCn1c(=O)c2c(nc3n2CC(C)CN3CCc2ccccc2)n(C)c1=O (stereo unspecified)	u	x	-9%	1	x	-10
Cc1ccc(S(=O)(=O)C2(C(=O)N3CCN(C4CCCCC4)CC3)CC2)cc1	120%	4%	-4%	0	-27%	18
O=C(CSc1nnc(NC(=O)c2ccco2)s1)Nc1ccccc1Cl	4%	x	36%	-3	8%[46.1 µM]	-16
Cn1c(N)c(C(=O)COC(=O)c2ccccc2C(F)(F)F)c(=O)n(C)c1=O	x	4%	x	x	-11%	x
COC(=O)c1ccc(CS(=O)(=O)c2ccc(C)cc2)cc1	-2%	-6%	x	-5	5%	-6
CCOc1cc(C(=O)Nc2c(NC)c3ccccc3oc2=O)cc(OCC)c1OCC	x	2%[46.1 µM]	x	x	8%[46.1 µM]	x
O=C(CSc1ncn[nH]1)c1cc2ccccc2o1	17%	-3%	0%	20*	u	43
C/C(=N\Nc1ccc(S(N)(=O)=O)cc1[N+](=O)[O-])c1ccc2c(c1)OCO2	-11%	-1%	u	-1	u	-5
CSc1ccccc1OCc1cc(C(=O)NC(C)Cc2cccc(C)n2)no1 (stereo unspecified)	u	13%	10µM*	49*	u	88*
Cc1ccc(C(=O)c2cc([N+](=O)[O-])ccc2N2CCCCC2)c(C)c1	13µM*	u	12µM*	-3	u	-17
O=C(Nc1nc(N2C(=O)c3ccccc3C2=O)n(-c2ccccc2)n1)c1ccc(F)cc1	130%	6%	60%	10	13%	-13
CC(C)(C)CC(C)(C)c1ccc(O)c(CN2CCN(CCC#N)CC2)c1	x	-30%	1.7µM*	-4	u	-11
COc1ccc(NC(=O)c2cccnc2)c(OC)c1	15µM*	-2%	x	4	3%	-9
CCOC(=O)C1(Cc2ccc(OC)cc2)CCN(C(=O)CCc2cnccn2)CC1	-3%	1%	-14%	14*	17%[46.1 µM]	36
O=C(/C=C/c1ccc(-c2ccccc2)o1)c1ccccc1	22%	u	145%	74*	16%	72*
CCOc1ccc(CN(C(=O)c2cc(=O)c3cc(C)cc(C)c3o2)C2CCS(=O)(=O)C2)cc1 (stereo unspecified)	0%	-10%[46.1 µM]	3.7µM*	-5	u	-10
C=C1CCC(OC(C)=O)C2(C)CCC3C(C)C(=O)OC3C12O (stereo unspecified)	11%	1%[46.1 µM]	26%	-3	-13%[46.1 µM]	13
CCc1ccccc1NC(=O)c1ccc(CN2CCC(Cc3ccccc3)CC2)cc1	25%	u	1µM*	-3	u	-9
Cc1nc(SCc2ccc([N+](=O)[O-])cc2)n[nH]1	u	-3%[46.1 µM]	15%	5.9*	u	x
Nc1c(C(=O)Nc2cccc(F)c2)nnn1-c1ccc2c(c1)OCCO2	135%	4µM*	134%	20*	u	70*
CCOC(=O)c1sc(N(Cc2ccccc2)C(=O)CCl)nc1C	-17%	18µM*	u	6	u	-5
Cc1c(C(=O)N2CCN(c3ncccn3)CC2)sc2nc3n(c(=O)c12)CCCC3	-7%	1%	-12%	13	u	-7
O=C(CNC(=O)c1ccccc1)OC1CCCCC1	17%	u	289%	35*	u	56*
CN(C)CCN(C(=O)c1ccco1)c1nc2cc3c(cc2s1)OCCO3	29%	x	75%	38*	x	41
CN1C(=O)CC(N2CCN(C(=O)CN3CCCC3)CC2)C1=O (stereo unspecified)	16%	1%	3%	1	-4%	-3
